# Measurements taken from ChEMBL document CHEMBL3988442, “University of Dundee, Small-Polar-MMV Screening Library” (2021).
# Molecular target: T1, Methionyl-tRNA synthetase, putative (Leishmania donovani (strain BPK282A1)) (UniProt E9BF75)
# T1 sequence (whole entry): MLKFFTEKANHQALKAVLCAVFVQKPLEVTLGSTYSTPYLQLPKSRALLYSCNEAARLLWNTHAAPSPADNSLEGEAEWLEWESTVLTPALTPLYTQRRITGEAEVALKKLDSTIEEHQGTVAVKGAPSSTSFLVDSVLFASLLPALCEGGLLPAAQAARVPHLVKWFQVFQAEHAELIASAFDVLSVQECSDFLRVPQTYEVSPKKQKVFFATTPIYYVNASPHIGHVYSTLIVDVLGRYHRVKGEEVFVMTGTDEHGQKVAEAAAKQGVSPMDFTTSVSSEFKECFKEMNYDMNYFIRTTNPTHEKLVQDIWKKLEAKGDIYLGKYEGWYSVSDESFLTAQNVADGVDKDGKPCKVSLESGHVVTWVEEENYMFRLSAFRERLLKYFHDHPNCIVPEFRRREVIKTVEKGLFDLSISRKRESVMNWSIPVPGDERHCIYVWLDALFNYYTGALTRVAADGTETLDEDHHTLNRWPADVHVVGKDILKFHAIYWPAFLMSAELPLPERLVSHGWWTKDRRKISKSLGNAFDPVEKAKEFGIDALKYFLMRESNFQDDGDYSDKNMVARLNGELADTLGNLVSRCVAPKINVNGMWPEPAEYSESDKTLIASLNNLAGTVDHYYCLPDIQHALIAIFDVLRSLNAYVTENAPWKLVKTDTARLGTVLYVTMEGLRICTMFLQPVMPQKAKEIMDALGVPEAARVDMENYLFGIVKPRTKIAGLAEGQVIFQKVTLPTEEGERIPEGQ
# Test: Leishmania donovani Methionine tRNA synthetase (LdMetRS):v7. Dose response assay
# Format: functional
# Parameters: conc 80 nM, time 150 minutes
smiles,measurement,setting,value
Cc1cnn(CC2CCCN2Cc2nc(C)c3ccccc3n2)c1 (stereo unspecified),PXC50,"BOTTOM 4.743177934, HILLSLOPE 1.089829687, MAX_EFFECT 75.04332756, TOP 100.0",4.32
same,PXC50,"BOTTOM 12.95021696, HILLSLOPE 2.00591159, MAX_EFFECT 86.80555556, TOP 100.0",4.37
same,PXC50,"BOTTOM -2.883731045, HILLSLOPE 1.436435191, MAX_EFFECT 78.52348993, TOP 84.80947153",4.63
CNS(=O)(=O)c1cccnc1Nc1cccc(C(F)(F)F)c1,PXC50,MAX_EFFECT 3.524229075,< 4
same,PXC50,MAX_EFFECT 5.165289256,< 4
same,PXC50,MAX_EFFECT 6.451612903,< 4
NS(=O)(=O)c1cccnc1Nc1cccc(C(F)(F)F)c1,PXC50,MAX_EFFECT 8.810572687,< 4
same,PXC50,MAX_EFFECT 8.888888889,< 4
same,PXC50,MAX_EFFECT 15.90909091,< 4
COc1ccc(Oc2nccc3occc23)cc1CN1CCCC1,PXC50,"BOTTOM 5.268776127, HILLSLOPE 1.354854137, MAX_EFFECT 57.61821366, TOP 100.0",4.06
same,PXC50,"BOTTOM -7.168939731, HILLSLOPE 0.901042745, MAX_EFFECT 51.70068027, TOP 100.0",4.08
same,PXC50,"BOTTOM -7.793188509, HILLSLOPE 1.286586052, MAX_EFFECT 52.89855072, TOP 100.0",4.09
CC(CO)Nc1nc(Nc2cccc(C(F)(F)F)c2)nc2c1cnn2C (stereo unspecified),PXC50,MAX_EFFECT 16.69829222,< 4
same,PXC50,MAX_EFFECT 21.69811321,< 4
same,PXC50,MAX_EFFECT 22.37442922,< 4
CNS(=O)(=O)CCNc1nc(NCCO)c2cnn(C)c2n1,PXC50,MAX_EFFECT 5.780346821,< 4
same,PXC50,MAX_EFFECT 6.392694064,< 4
same,PXC50,MAX_EFFECT 15.28301887,< 4
O=S(=O)(NCC1CC1)c1cccnc1Nc1cccc(C(F)(F)F)c1,PXC50,MAX_EFFECT 6.072106262,< 4
same,PXC50,MAX_EFFECT 13.21585903,< 4
same,PXC50,MAX_EFFECT 16.32231405,< 4
N[C@@H]1c2ccccc2C2(CCN(c3cnc4ccccc4n3)CC2)[C@H]1O,PXC50,"BOTTOM 0.263751901, HILLSLOPE 1.516790173, MAX_EFFECT 51.81975737, TOP 100.0",4.02
same,PXC50,"BOTTOM -0.439515819, HILLSLOPE 1.13741317, MAX_EFFECT 66.44295302, TOP 100.0",4.24
same,PXC50,"BOTTOM -1.864115217, HILLSLOPE 1.086184415, MAX_EFFECT 68.05555556, TOP 100.0",4.32
Cn1ncc2c(NCCN)nc(Nc3ccc(F)c(F)c3)nc21,PXC50,"BOTTOM 0.911965316, HILLSLOPE 1.032464682, MAX_EFFECT 89.9543379, TOP 102.6852722",4.79
same,PXC50,"BOTTOM 7.300924011, HILLSLOPE 0.949344895, MAX_EFFECT 92.59962049, TOP 105.5838005",4.84
same,PXC50,"BOTTOM 8.334888852, HILLSLOPE 1.031126137, MAX_EFFECT 87.73584906, TOP 103.8891038",4.68
NC1CCN(C2CCN(c3ccc(-c4ccco4)cc3)CC2)CC1,PXC50,MAX_EFFECT 34.50087566,< 4
same,PXC50,MAX_EFFECT 44.89795918,< 4
same,PXC50,MAX_EFFECT 51.44927536,< 4
CCCCOC(=O)CNc1nc(Nc2ccc(F)c(F)c2)nc2c1cnn2C,PXC50,MAX_EFFECT 18.05225653,< 4
same,PXC50,MAX_EFFECT 18.45493562,< 4
same,PXC50,MAX_EFFECT 25.28301887,< 4
CN(C)CCNc1nc(Nc2ccc(F)c(F)c2)nc2c1cnn2C,PXC50,"BOTTOM 0.475518208, HILLSLOPE 0.90804468, MAX_EFFECT 68.49315068, TOP 100.0593914",4.37
same,PXC50,"BOTTOM 1.11826122, HILLSLOPE 1.149142478, MAX_EFFECT 65.47169811, TOP 85.8972695",4.44
same,PXC50,"BOTTOM 3.189178936, HILLSLOPE 1.201155954, MAX_EFFECT 69.44971537, TOP 84.11641449",4.53
COc1ccc(C)cc1CN1CCC(c2cc3ncccc3cn2)CC1,PXC50,"BOTTOM 4.302486836, HILLSLOPE 1.43779927, MAX_EFFECT 88.21490468, TOP 100.0",4.58
same,PXC50,"BOTTOM 8.282667515, HILLSLOPE 1.048150925, MAX_EFFECT 85.90604027, TOP 109.7015184",4.5
same,PXC50,"BOTTOM -10.94583239, HILLSLOPE 1.338598097, MAX_EFFECT 90.27777778, TOP 104.5409309",4.59
COc1cnc(Nc2ccc(F)c(F)c2)nc1NCCO,PXC50,"BOTTOM 1.119092506, HILLSLOPE 0.867597172, MAX_EFFECT 78.41409692, TOP 85.56949583",5.21
same,PXC50,"BOTTOM 1.563075745, HILLSLOPE 0.960019265, MAX_EFFECT 80.27079304, TOP 89.78065845",4.95
same,PXC50,"BOTTOM 4.457946708, HILLSLOPE 0.924831459, MAX_EFFECT 80.78512397, TOP 87.63131575",5.14
Cn1ncc2c(NCCO)nc(Nc3ccccc3S(N)(=O)=O)nc21,PXC50,MAX_EFFECT 2.127659574,< 4
same,PXC50,MAX_EFFECT 3.652968037,< 4
same,PXC50,MAX_EFFECT 13.39622642,< 4
Cn1ncc2c(NCCn3cnnn3)nc(Nc3ccc(F)c(F)c3)nc21,PXC50,"BOTTOM 0.694813003, HILLSLOPE 0.766193094, MAX_EFFECT 55.16528926, TOP 100.0",4.46
same,PXC50,MAX_EFFECT 43.90715667,< 4
same,PXC50,MAX_EFFECT 44.05286344,< 4
CN(CCO)c1nc(Nc2ccc(F)c(F)c2)nc2c1cnn2C,PXC50,"BOTTOM 0.0, HILLSLOPE 0.946216108, MAX_EFFECT 71.34724858, TOP 77.67704584",5.71
same,PXC50,"BOTTOM 6.419914674, HILLSLOPE 1.323004722, MAX_EFFECT 73.51598174, TOP 75.78870148",5.35
same,PXC50,"BOTTOM 11.43918674, HILLSLOPE 1.794336173, MAX_EFFECT 61.32075472, TOP 56.10925087",5.63
